FMDV antiviral: blocks foot and mouth disease virus; 1.2% of 410,000 active; Potency, µM (titrated, usually from 57.9 µM), for the others: at the top dose activity change, negative = inhibition, actives largely listed as inhibitors; FMDV antiviral cell-based qHTS; calls by dose curve; tested in HEK293T cells; note: read-out not given here; potency is the fitted concentration of half-maximal effect; nearly all actives have a fitted effect of over 45% in size
VACV Venus inh: inhibitors of vaccinia virus (Venus reporter) | AID 720580 | Potency, µM (series often up to 36.5 µM), for inactives: at the top dose activity change, negative = inhibition, hits mostly inhibitors | 0.46% of 330,000 active | Vaccinia virus Venus reporter expression, fluorescence; calls by dose curve; tested in A549 cells; note: potency is the fitted concentration of half-maximal effect; nearly all actives have a fitted effect of over 30% in size
HCMV antiviral: human cytomegalovirus inhibition; activity change, negative = inhibition, % at 57.5 µM; 4.5% of 410,000 active; HFF cells, HCMV-luciferase reporter, 72 h; stronger effect = lower value; in the data active = activity change below about -60%; inconclusive = no clear call, values can overlap the other calls; inactive = above about -39%
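Inhibition of viral replication was scored as loss of reporter luminescence in HFFs infected with HCMV-luciferase (MOI 1 PFU/cell) for 72 h; compounds tested at 2 doses, normalized to buffer and Salinomycin controls.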
Sm TGR inh: S. mansoni TGR enzyme inhibition; Q962Y6; purified TGR, DTNB reduction, TNB absorbance 405 nm; Potency, µM (titrated, usually from 114 µM), for inactives: top-dose activity change, negative = inhibition, actives largely listed as inhibitors; 3% of 360,000 active; AID 485364; note: potency is the fitted concentration of half-maximal effect; nearly all actives have a fitted effect of over 60% in size
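TGR 20 nM + NADPH 100 uM (dispensed conc.), cpd preinc 15 min RT; start with NADPH (500 uM addition) then DTNB (15 mM addition). Kinetic TNB absorbance, 405 nm filter. Four-parameter Hill fit across titration.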
Vaccinia mCherry: inhibitors of vaccinia virus infection (mCherry reporter signal). Vaccinia virus mCherry reporter infection, fluorescence. Potency, µM (highest dose often 36.5 µM), for the others: top-dose activity change, negative = inhibition, usual class: inhibitors. 0.63% of 310,000 active. AID 720579; calls by dose curve; tested in A549 cells; note: potency is the fitted concentration of half-maximal effect; nearly all actives have a fitted effect of over 35% in size
HCV inh: blocks hepatitis C virus. AID 651820. 3.4% of 340,000 active. Potency, µM (highest dose often 41.8 µM), for the others: at the highest dose activity change, negative = inhibition, actives largely listed as inhibitors. Huh7.5.1 HCVcc-Cre infection, luciferase reporter, 44 h; note: potency is the fitted concentration of half-maximal effect
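Antiviral activity was scored by luciferase reporter output from cells infected with HCVcc-Cre (~0.5 moi) in presence of compound, 44 h infection period, cells seeded 1,000/well 4 h prior.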
Numbers without * were called inactive; [ ] = dose if it differs, or a comment. Sampled rows, rich in hits. Any-hit rate of the full collection: about 9.3%. Unless noted, calls come from the whole dose curve; as a rule, active = well fitted curve in the direction sought with a large enough effect; inconclusive = small, poorly fitted or top-dose-only effect, or another doubt; inactive = no such curve, though single readings can be large; an effect the other way counts as inactive or inconclusive. % is set by controls: 0 for no effect and ±100 for the full control effect.

`c1ccc(CN2CCN(c3nc(-c4ccccn4)nc4ccccc34)CC2)cc1` gave FMDV antiviral 15%, VACV Venus inh -8%, HCMV antiviral -99*, Sm TGR inh -15%, Vaccinia mCherry -6% and HCV inh 9%.
`CCCCc1ccc(S(=O)(=O)N[C@H]2CC[C@@]34CCCN3C(=O)CCC[C@H]4[C@H]2CCC)cc1` gave HCMV antiviral -10.
For Cc1ccc(C(=O)NNC(=O)CCCN2C(=O)/C(=C/c3ccccc3Cl)SC2=S)cc1 the results were FMDV antiviral inconclusive, VACV Venus inh -4%, HCMV antiviral inconclusive, Sm TGR inh -23%, Vaccinia mCherry inactive and HCV inh 11%.
Screening O=C(c1ccc(Cl)cc1)C(CN1CCCCC1)c1ccccc1 (stereo unspecified) returned FMDV antiviral 14µM*, VACV Venus inh 11µM*, HCMV antiviral -101*, Sm TGR inh 6.3µM*, Vaccinia mCherry inconclusive and HCV inh 16µM*.
For O=C(O)c1cc(S(=O)(=O)Nc2cc(Cl)ccc2Oc2ccccc2)ccc1O the results were FMDV antiviral -11%, HCMV antiviral -38, Sm TGR inh -16% and HCV inh 6%.
C/C(CC1CC(COCC(C)C)OC1=O)=N\NC(N)=S (stereo unspecified) was read as FMDV antiviral -8%, VACV Venus inh inconclusive, HCMV antiviral -20, Sm TGR inh -1%, Vaccinia mCherry -16% and HCV inh -16%.
`NC(c1ccc(F)c(F)c1)c1nc(-c2ccc3ccccc3c2)cs1` (stereo unspecified) gave FMDV antiviral 27%, VACV Venus inh 3%, HCMV antiviral -82* and Vaccinia mCherry inconclusive.
COC(=O)CCCC1=CC2=CC(=O)C(C)(OC(=O)c3cccs3)C(=O)C2=CN1Cc1ccco1 (stereo unspecified) was read as FMDV antiviral -11%, VACV Venus inh 0%, HCMV antiviral -3, Sm TGR inh 35µM*, Vaccinia mCherry -3% and HCV inh -12%[8.37 µM].
Screening COc1ccc(-c2ccc(CN3C(C)C(=O)N(Cc4cn(CCC5OCCCO5)nn4)CCS3(=O)=O)cc2)cc1 (stereo unspecified) returned FMDV antiviral -23%, VACV Venus inh -13%, HCMV antiviral -7 and Vaccinia mCherry -12%.
COc1ccc(C2C(C#N)=C(N)Oc3cc(C)n(Cc4ccco4)c(=O)c32)cc1 (stereo unspecified) was read as FMDV antiviral -14%, HCMV antiviral -10, Sm TGR inh 32µM* and HCV inh 2%.
`CCN(CC)CCC(C)OC(=O)c1ccc(O)cc1O` (stereo unspecified) gave FMDV antiviral -15%, VACV Venus inh -4%, HCMV antiviral 46, Sm TGR inh 0%[57.1 µM], Vaccinia mCherry 2% and HCV inh 15%.
Screening Clc1ccc(-n2nnnc2-c2ccccc2)cc1Cl returned FMDV antiviral -3%, VACV Venus inh -12%, HCMV antiviral -16, Sm TGR inh 9%, Vaccinia mCherry -2% and HCV inh 19%.
`C/C(=C\C(=O)c1ccccc1)NNC(=O)c1ccc(Cl)cc1` gave FMDV antiviral 2%, VACV Venus inh 17%, HCMV antiviral -73*, Sm TGR inh -27%, Vaccinia mCherry inactive and HCV inh 22%.
`COC(CNC(=O)c1ccc(CS(=O)(=O)c2ccccc2)o1)OC` gave FMDV antiviral -17%, VACV Venus inh -4%, HCMV antiviral -8, Sm TGR inh 18µM*, Vaccinia mCherry -9% and HCV inh -2%.
COc1ccc(CC(=O)NNC(=O)CCC(=O)Nc2cc(C)ccc2C)cc1 was read as FMDV antiviral -9%, VACV Venus inh -9%, HCMV antiviral -104*, Vaccinia mCherry -18% and HCV inh -9%.
`CCCOc1ccc(-c2nn(-c3ccccc3)cc2C2NC(=O)NC(C)=C2C(=O)OC)cc1C` (stereo unspecified) gave FMDV antiviral 14%, VACV Venus inh -22%, HCMV antiviral -6, Sm TGR inh 5% and Vaccinia mCherry -8%.
